Measurements reported in PubChem BioAssay (NCI).
This is part of a sample that, as a whole, favours compounds with a hit. Of some 83,000 tested, about 20% had one in any assay.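 Step 1: grow cells in 96-well plates. Step 2: add test compound at a single concentration. Step 3: incubate 48 h. Step 4: record percent growth.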 Active and inactive are the calls of the source. The calls were made as follows: active = growth percent below 10; inactive = the rest.

How the values were obtained:
Experiment in all cases: NCI-60 one-dose screen, 48 h (100 = growth as untreated, 0 = no growth, -100 = all killed)
Settings in all cases: 10 µM unless noted
HCT-15 colon = test system: HCT-15 colon
HT29 colon = test system: HT29 colon
SNB-75 CNS = test system: SNB-75 CNS
SNB-19 CNS = test system: SNB-19 CNS
U251 CNS = test system: U251 CNS
PC-3 prostate = test system: PC-3 prostate
SK-MEL-5 melanoma = test system: SK-MEL-5 melanoma
UACC-62 melanoma = test system: UACC-62 melanoma
LOX IMVI melanoma = test system: LOX IMVI melanoma
SK-MEL-28 melanoma = test system: SK-MEL-28 melanoma
SK-MEL-2 melanoma = test system: SK-MEL-2 melanoma
EKVX NSCLC = test system: EKVX NSCLC
SN12C renal = test system: SN12C renal
UO-31 renal = test system: UO-31 renal
TK-10 renal = test system: TK-10 renal
ACHN renal = test system: ACHN renal
CAKI-1 renal = test system: CAKI-1 renal
A498 renal = test system: A498 renal
CCRF-CEM leukemia = test system: CCRF-CEM leukemia
MOLT-4 leukemia = test system: MOLT-4 leukemia

Measured: growth

CC1CCCN(CCCCOc2ccc(-c3ccc(C#N)cc3)cc2)C1 (stereo not given)
inactive: HCT-15 colon 56.4% | HT29 colon 14.6% | SNB-75 CNS 90.3% | SNB-19 CNS 95.3% | U251 CNS 71.7% | PC-3 prostate 75.4% | SK-MEL-5 melanoma 46.2% | UACC-62 melanoma 89.8% | LOX IMVI melanoma 83.9% | SK-MEL-28 melanoma 100% | SK-MEL-2 melanoma 88.6% | EKVX NSCLC 88.9% | SN12C renal 89.3% | UO-31 renal 74.5% | TK-10 renal 80.6% | ACHN renal 111% | CAKI-1 renal 98.7% | A498 renal 82.4% | CCRF-CEM leukemia 59.4% | MOLT-4 leukemia 83.4%

COc1ccc(NC(=O)c2sc3c(=O)[nH]c(C(F)(F)F)nc3c2C)cc1
inactive: HCT-15 colon 104% | HT29 colon 103% | SNB-75 CNS 93.7% | SNB-19 CNS 112% | U251 CNS 98.6% | PC-3 prostate 90.5% | SK-MEL-5 melanoma 106% | UACC-62 melanoma 98.9% | LOX IMVI melanoma 101% | SK-MEL-28 melanoma 109% | SK-MEL-2 melanoma 91.5% | EKVX NSCLC 83.8% | SN12C renal 99.8% | UO-31 renal 74.2% | TK-10 renal 104% | ACHN renal 102% | CAKI-1 renal 85.4% | A498 renal 108% | CCRF-CEM leukemia 90% | MOLT-4 leukemia 89.7%

COc1ccc2c(c1)C1=NN(C(=O)CO)[C@H](c3ccc(OC(F)(F)F)cc3)[C@@H]1CC2
inactive: HCT-15 colon 84.7% | HT29 colon 92.3% | SNB-75 CNS 90.3% | SNB-19 CNS 93.4% | U251 CNS 87.3% | PC-3 prostate 72.9% | SK-MEL-5 melanoma 83.4% | UACC-62 melanoma 76.3% | LOX IMVI melanoma 88.7% | SK-MEL-28 melanoma 121% | SK-MEL-2 melanoma 89.5% | EKVX NSCLC 94.3% | SN12C renal 99.6% | UO-31 renal 53.5% | TK-10 renal 162% | ACHN renal 87.9% | CAKI-1 renal 116% | A498 renal 94.4% | CCRF-CEM leukemia 129% | MOLT-4 leukemia 86.9%

O=c1c2cc(Cl)ccc2oc2ccc(OCCCCCN3CCCCC3)cc12
inactive: SNB-75 CNS 102% | SNB-19 CNS 77.5% | U251 CNS 46% | PC-3 prostate 69.1% | SK-MEL-28 melanoma 12% | SK-MEL-2 melanoma 64.8% | EKVX NSCLC 70.3% | SN12C renal 65.1% | UO-31 renal 60.7% | TK-10 renal 69.2% | ACHN renal 94.8% | CAKI-1 renal 70.8% | A498 renal 75.6% | CCRF-CEM leukemia 39.8% | MOLT-4 leukemia 25.2%
active: HCT-15 colon -14.7% | HT29 colon -27.9% | SK-MEL-5 melanoma -26.2% | UACC-62 melanoma -52.7% | LOX IMVI melanoma -6.06%

CCOC(=O)c1ccc(NC(=O)CSC(N)=O)cc1
inactive: HCT-15 colon 99.4% | HT29 colon 126% | SNB-75 CNS 149% | SNB-19 CNS 91.1% | U251 CNS 94.1% | PC-3 prostate 85.6% | SK-MEL-5 melanoma 103% | UACC-62 melanoma 96.8% | LOX IMVI melanoma 85.7% | SK-MEL-28 melanoma 128% | SK-MEL-2 melanoma 98.6% | EKVX NSCLC 128% | SN12C renal 107% | UO-31 renal 56.6% | TK-10 renal 113% | ACHN renal 102% | CAKI-1 renal 108% | A498 renal 111% | CCRF-CEM leukemia 103% | MOLT-4 leukemia 84.6%

NS(=O)(=O)c1ccc(CCn2c(SCC(=O)N/N=C/c3cc4ccccc4[nH]3)nc3ccccc3c2=O)cc1
inactive: HCT-15 colon 91.4% | HT29 colon 39.2% | SNB-75 CNS 80% | SNB-19 CNS 58.6% | U251 CNS 30.6% | PC-3 prostate 40.2% | SK-MEL-5 melanoma 31.9% | UACC-62 melanoma 53.3% | LOX IMVI melanoma 49.1% | SK-MEL-28 melanoma 88.3% | SK-MEL-2 melanoma 25.7% | EKVX NSCLC 85.3% | SN12C renal 73.4% | UO-31 renal 67% | TK-10 renal 102% | ACHN renal 93.9% | CAKI-1 renal 82.5% | A498 renal 102% | CCRF-CEM leukemia 35% | MOLT-4 leukemia 23.1%

CC(C)c1ccc2c(c1)CCC1C2CCCC1(C)NCc1ccccc1 (stereo not given)
inactive: HT29 colon 16.2% | SNB-75 CNS 85.3% | SNB-19 CNS 104% | U251 CNS 48% | PC-3 prostate 85.4% | SK-MEL-5 melanoma 27.5% | LOX IMVI melanoma 52.1% | SK-MEL-2 melanoma 26.8% | EKVX NSCLC 80.3% | SN12C renal 66.9% | UO-31 renal 45.4% | TK-10 renal 95% | ACHN renal 90.6% | CAKI-1 renal 63.1% | A498 renal 91.5% | CCRF-CEM leukemia 48.3% | MOLT-4 leukemia 39.9%
active: HCT-15 colon 6.42% | UACC-62 melanoma -27.4% | SK-MEL-28 melanoma -32%

NNC(=O)CSc1nc2scc(-c3ccccc3)c2c(=O)n1-c1ccccc1
inactive: HCT-15 colon 101% | HT29 colon 121% | SNB-75 CNS 88.3% | SNB-19 CNS 107% | U251 CNS 103% | PC-3 prostate 80.5% | SK-MEL-5 melanoma 88.4% | UACC-62 melanoma 90.2% | LOX IMVI melanoma 78.7% | SK-MEL-28 melanoma 111% | SK-MEL-2 melanoma 101% | EKVX NSCLC 103% | SN12C renal 101% | UO-31 renal 76.2% | TK-10 renal 178% | ACHN renal 103% | CAKI-1 renal 106% | A498 renal 87.4% | CCRF-CEM leukemia 106% | MOLT-4 leukemia 96%

CC(CN1CCN(CC(C)Nc2ccnc3cc(Cl)ccc23)CC1)Nc1ccnc2cc(Cl)ccc12 (stereo not given)
active: HCT-15 colon -1.75% | HT29 colon -19.7% | SNB-75 CNS -26.8% | U251 CNS 0.467% | SK-MEL-5 melanoma -97.6% | UACC-62 melanoma -62.7% | LOX IMVI melanoma -86.1% | SK-MEL-28 melanoma -91.4% | SK-MEL-2 melanoma -37.9% | UO-31 renal -49.5% | TK-10 renal -48% | CCRF-CEM leukemia 5.14% | MOLT-4 leukemia 4.88%
inactive: SNB-19 CNS 31.6% | PC-3 prostate 26.2% | EKVX NSCLC 67.3% | SN12C renal 57.7% | ACHN renal 19.1% | CAKI-1 renal 11.2% | A498 renal 84.7%

O=C(/C=C/c1cn(-c2ccccc2)nc1-c1ccccc1)OCc1cn(-c2cccc([N+](=O)[O-])c2)nn1
inactive: HCT-15 colon 95.2% | HT29 colon 86.3% | SNB-75 CNS 74.3% | SNB-19 CNS 87.8% | U251 CNS 78.3% | PC-3 prostate 67.4% | SK-MEL-5 melanoma 100% | UACC-62 melanoma 73.5% | LOX IMVI melanoma 90.1% | SK-MEL-28 melanoma 92.1% | SK-MEL-2 melanoma 87.8% | EKVX NSCLC 85.9% | SN12C renal 92.7% | UO-31 renal 68.7% | TK-10 renal 98.6% | ACHN renal 90.1% | CAKI-1 renal 82.5% | A498 renal 66.7% | CCRF-CEM leukemia 81.1% | MOLT-4 leukemia 85.8%

C=C(C)[C@@H]1CC[C@]2(C(=O)NC(COC(=O)C(Cl)Cl)(COC(=O)C(Cl)Cl)COC(=O)C(Cl)Cl)CC[C@]3(C)[C@H](CC[C@@H]4[C@@]5(C)CC[C@H](OC(C)=O)C(C)(C)[C@@H]5CC[C@]43C)[C@@H]12
active: HT29 colon 4.68% | MOLT-4 leukemia 6.2%
inactive: HCT-15 colon 27.9% | SNB-75 CNS 81.2% | SNB-19 CNS 70.6% | U251 CNS 23.4% | PC-3 prostate 11.1% | SK-MEL-5 melanoma 62.1% | UACC-62 melanoma 81% | LOX IMVI melanoma 32.4% | SK-MEL-28 melanoma 86.9% | SK-MEL-2 melanoma 76.5% | EKVX NSCLC 57.7% | SN12C renal 37% | UO-31 renal 55.4% | TK-10 renal 75.8% | ACHN renal 51.1% | CAKI-1 renal 48.4% | A498 renal 99.5% | CCRF-CEM leukemia 18.3%

COc1cc(CN(CCC(O)N2CCCC2=O)Cc2ccc3c(c2)OCO3)cc(OC)c1OC (stereo not given)
inactive: HCT-15 colon 97.5% | HT29 colon 98.3% | SNB-75 CNS 93.7% | SNB-19 CNS 99.5% | U251 CNS 102% | PC-3 prostate 89.5% | SK-MEL-5 melanoma 111% | UACC-62 melanoma 101% | LOX IMVI melanoma 94.9% | SK-MEL-28 melanoma 117% | SK-MEL-2 melanoma 94.5% | EKVX NSCLC 107% | SN12C renal 105% | UO-31 renal 78.1% | TK-10 renal 112% | ACHN renal 100% | CAKI-1 renal 97.1% | A498 renal 118% | CCRF-CEM leukemia 98.3% | MOLT-4 leukemia 85.2%

COc1ccccc1/C=C/C(=O)CCC(=O)O
inactive: HCT-15 colon 113% | HT29 colon 107% | SNB-75 CNS 98.5% | SNB-19 CNS 114% | U251 CNS 107% | PC-3 prostate 94.5% | SK-MEL-5 melanoma 109% | UACC-62 melanoma 108% | LOX IMVI melanoma 99.8% | SK-MEL-28 melanoma 110% | SK-MEL-2 melanoma 102% | EKVX NSCLC 105% | SN12C renal 100% | UO-31 renal 85.2% | TK-10 renal 110% | ACHN renal 101% | CAKI-1 renal 99% | A498 renal 130% | CCRF-CEM leukemia 96.3% | MOLT-4 leukemia 100%

O=C(/C=C/c1ccccc1)c1c[nH]c2ccccc2c1=O
inactive: SNB-19 CNS 16.3% | U251 CNS 11.6% | PC-3 prostate 26.7% | SK-MEL-5 melanoma 43.4% | UACC-62 melanoma 29.2% | SK-MEL-28 melanoma 66.4% | SK-MEL-2 melanoma 95.5% | EKVX NSCLC 36.3% | TK-10 renal 22.5% | ACHN renal 11.6%
active: HCT-15 colon 4.67% | HT29 colon 8.44% | SNB-75 CNS -15.6% | LOX IMVI melanoma -32.6% | SN12C renal 8.29% | UO-31 renal 4.93% | CAKI-1 renal 4.66% | A498 renal -6.19% | CCRF-CEM leukemia -12.2% | MOLT-4 leukemia 9.81%

NC(=O)N/N=C\c1ccc([N+](=O)[O-])o1
inactive: HCT-15 colon 92.5% | HT29 colon 111% | SNB-75 CNS 84.3% | SNB-19 CNS 113% | U251 CNS 93% | PC-3 prostate 85.2% | SK-MEL-5 melanoma 107% | UACC-62 melanoma 103% | LOX IMVI melanoma 91.5% | SK-MEL-28 melanoma 106% | SK-MEL-2 melanoma 114% | EKVX NSCLC 75.2% | SN12C renal 104% | UO-31 renal 85.2% | TK-10 renal 113% | ACHN renal 98.8% | CAKI-1 renal 86.9% | A498 renal 90.1% | CCRF-CEM leukemia 19.9% | MOLT-4 leukemia 103%
